# Assay results published in PubChem BioAssay (NCI).
# Where “and” joins values, the source holds several entries; their conditions need not be identical. Equal entries are not always repeated. About 83,000 compounds went through this panel and 20% of them were active in at least one assay; those are over-represented in the sample as a whole.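 Each cell line was grown in a 96-well plate and treated with one concentration of compound for 48 hours. Values below 10 were considered active.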 The source holds several records for some structures; these can differ, active in one and inactive in another. Calls of active or inactive are those of the source.
# Assays:
# Test in all cases: NCI-60 one-dose screen, 48 h (100 = growth as untreated, 0 = no growth, -100 = all killed)
# Details in all cases: 10 µM
# [1] = test system: HOP-92 NSCLC
# [2] = test system: K-562 leukemia
# [3] = test system: MALME-3M melanoma
# [4] = test system: RXF 393 renal
# [5] = test system: SK-MEL-28 melanoma
# [6] = test system: SK-MEL-2 melanoma
# [7] = test system: TK-10 renal
# [8] = test system: A498 renal
# [9] = test system: RPMI-8226 leukemia
# [10] = test system: OVCAR-3 ovarian
# [11] = test system: BT-549 breast
# [12] = test system: HCC-2998 colon
# [13] = test system: UACC-257 melanoma
# [14] = test system: CAKI-1 renal
SMILES,growth [1],growth [2],growth [3],growth [4],growth [5],growth [6],growth [7],growth [8],growth [9],growth [10],growth [11],growth [12],growth [13],growth [14]
CC1=C[C@H]2O[C@@H]3C[C@H]4OC(=O)/C=C\C=C\[C@H]([C@@H](C)O)OCC/C(C)=C/C(=O)OC[C@@]2(CC1)[C@]4(C)[C@]31CO1,-19.1% (active),-6.8% (active),-65.9% (active),-70.5% (active),-38.6% (active),-61.1% (active),-24.5% (active),-80.8% (active),-30.5% (active),-19.2% (active),-28.6% (active),-55.6% (active),–,–
CC(C)=CCc1c2c(c(O)c3c1O[C@]14C(=C[C@@H]5C[C@H]1C(C)(C)O[C@@]4(C/C=C(/C)C(=O)O)C5=O)C3=O)C=CC(C)(C)O2,-53.6% (active),2.2% (active),-70.4% (active),-85.5% (active),-88.2% (active),-75.2% (active),–,-94.3% (active),-8.35% (active),-93.9% (active),-11.2% (active),-88.1% (active),-77.2% (active),–
N#Cc1nc(-c2ccccc2)oc1N1CCC(S(=O)(=O)F)CC1,94.2% (inactive),103% (inactive),98.9% (inactive),92.3% (inactive),104% (inactive),120% (inactive),113% (inactive),108% (inactive),101% (inactive),–,108% (inactive),104% (inactive),107% (inactive),100% (inactive)
COc1cc2c(O[C@@H]3OC[C@H](O)[C@H](O)[C@H]3O)c3c(c(-c4ccc5c(c4)OCO5)c2cc1OC)C(=O)OC3,–,19.3% (inactive),54.4% (inactive),53.6% (inactive),40.8% (inactive),49% (inactive),–,15% (inactive),89.8% (inactive),80.2% (inactive),31% (inactive),73.4% (inactive),23.6% (inactive),–
C[C@@H]1C[C@H]2C(=O)O[C@@H](C)C(NC(=O)[C@H](Cc3cc(F)cc(F)c3)NC(=O)Nc3ccc(OS(=O)(=O)F)cc3)C(=O)N3CCC[C@H]3C(=O)N3CCO[C@H](C)[C@H]3C(=O)N[C@@H](CO)C(=O)N2C1 (stereo partly drawn),9.16% (active),20.7% (inactive),39% (inactive),-5.55% (active),40.5% (inactive),–,71.7% (inactive),–,19.7% (inactive),–,22.4% (inactive),23.9% (inactive),16.2% (inactive),39.4% (inactive)
CC1=C[C@H]2O[C@@H]3C[C@@H](O)[C@](C)([C@@]2(C)CC1)[C@@]31CO1,41.3% (inactive),18.5% (inactive),21% (inactive),15.3% (inactive),27.1% (inactive),22.6% (inactive),52.8% (inactive),39.2% (inactive),29.3% (inactive),38.9% (inactive),21.1% (inactive),18.2% (inactive),–,–
CCC(C)[C@H]1C(=O)O[C@H](C(C)C)C(=O)N(C)[C@@H](C(C)C)C(=O)O[C@H](C(C)C)C(=O)N(C)[C@@H](C(C)C)C(=O)O[C@H](C(C)C)C(=O)N1C (stereo partly drawn),-19% (active),6.74% (active),14.7% (inactive),22% (inactive),34.4% (inactive),-2.6% (active),8.22% (active),-8.55% (active),-25.6% (active),19.9% (inactive),14.2% (inactive),32.3% (inactive),–,–
COc1cc2c(O[C@@H]3OC[C@H](OC(C)=O)[C@H](OC(C)=O)[C@H]3O)c3c(c(-c4ccc5c(c4)OCO5)c2cc1OC)C(=O)OC3,-13.3% (active),–,39.3% (inactive),54.4% (inactive),–,-31.8% (active),42.3% (inactive),70.6% (inactive),-2.08% (active),59.4% (inactive),23.4% (inactive),–,-35.8% (active),13.8% (inactive)
NC1CCc2cc(O)c(O)cc2C1 (stereo not drawn),–,1.68% (active),–,81.9% (inactive),87.1% (inactive),97.7% (inactive),94.6% (inactive),71.9% (inactive),17.2% (inactive),101% (inactive),86.3% (inactive),46.2% (inactive),103% (inactive),94.1% (inactive)
CC(=O)O[C@@H]1C[C@H]2O[C@@H]3C=C(C)CC[C@]3(C)[C@]1(C)[C@]21CO1,16.8% (inactive),4.68% (active),5.52% (active),4.11% (active),-1.27% (active),-3.89% (active),66.6% (inactive),34.6% (inactive),-14.7% (active),14.7% (inactive),-14.3% (active),8.92% (active),–,–
CC1=C2C(=C[C@@](C)(COS(C)(=O)=O)[C@@H]2O)C(=O)[C@](C)(O)C12CC2,-15.5% (active),3.56% (active),-33% (active),-78.1% (active),-28.4% (active),-39.5% (active),5.33% (active),-61% (active),–,7.64% (active),-15.9% (active),-25.7% (active),0.386% (active),-31.5% (active)
C[C@@H]1CCC/C=C/[C@H]2C[C@@H](O)C[C@@H]2[C@@H](O)/C=C/C(=O)O1,-4.99% (active),15% (inactive),-7.08% (active),-8.61% (active),18.3% (inactive),-38.9% (active),-45% (active),-14.7% (active),-1.65% (active),-1.9% (active),6.57% (active),21.1% (inactive),–,–
CC1=C(CCC=NNC(N)=O)C2=C(C)C3(CC3)[C@@](C)(O)C(=O)C2=C1,–,54.7% (inactive),-71.1% (active),-93.6% (active),-48.8% (active),–,-9.84% (active),–,59.8% (inactive),–,-93.5% (active),-73.2% (active),-62.1% (active),0.975% (active)
N#Cc1c(-n2c(Br)c(Br)c3cc(Br)ccc32)[nH]c2c(Br)cc(Br)cc12,-31.4% (active),7.11% (active),-17.4% (active),-31.7% (active),5.46% (active),-61.2% (active),-2.55% (active),-73% (active),-3.21% (active),–,-54.7% (active),2.82% (active),-23.8% (active),-3.39% (active)
CC1=C(CN(O)C(N)=O)C2=C(C)C3(CC3)[C@](C)(O)C(=O)C2=C1,-3.67% (active),0.207% (active),2.97% (active),-85.3% (active),-28.4% (active),-28.8% (active),-5.27% (active),-76.5% (active),-22.7% (active),-3.14% (active),12.9% (inactive),-63.1% (active),6.8% (active),4.61% (active)
CC(C)(O)/C=C/C(=O)[C@](C)(O)[C@H]1[C@H](O)C[C@@]2(C)[C@H]3CC=C4[C@@H](C[C@H](O)C(=O)C4(C)C)[C@]3(C)C(=O)C[C@]12C,-36.4% (active),12.1% (inactive),-28.3% (active),-35.3% (active),-7.52% (active),-28.2% (active),-33% (active),-73.1% (active),3.64% (active),1% (active),-24.5% (active),36.1% (inactive),–,-60.5% (active)
CC(=O)O[C@@H]1[C@@H]2O[C@H]2[C@@](C)(O)C(=O)[C@@H](C)C/C=C/[C@H]2[C@@H]3O[C@]3(C)[C@@H](C)C3[C@H](Cc4ccccc4)NC(=O)[C@@]312 (stereo partly drawn),-28.8% (active),68.8% (inactive),71% (inactive),20.3% (inactive),71% (inactive),72.1% (inactive),-8.91% (active),3.87% (active),81.8% (inactive),54.2% (inactive),29.8% (inactive),77.4% (inactive),–,–
Cc1ccc(CNc2nc3ccc(OC/C(=C/F)CN)cc3o2)cn1,93.9% (inactive),108% (inactive),105% (inactive),69.1% (inactive),107% (inactive),110% (inactive),71.9% (inactive),58.4% (inactive),105% (inactive),109% (inactive),–,111% (inactive),104% (inactive),68.3% (inactive)
CC1=C(CN(O)C(N)=O)C2=C(C)C3(CC3)[C@@](C)(O)C(=O)C2=C1,-21.1% (active),95.4% (inactive),-39.2% (active),-78.9% (active),-33% (active),-47.8% (active),-15% (active),-82% (active),91.5% (inactive),-26.9% (active),-24.5% (active),-53.2% (active),-14.7% (active),-3.78% (active)
COc1cc(C)c(-c2ccc(OC)c(=O)cc2C)c(OC)c1OC,39.6% (inactive) and 85.5% (inactive),6.36% (active) and 85.8% (inactive),46.7% (inactive) and 95.3% (inactive),-10.8% (active) and 115% (inactive),47.9% (inactive) and 103% (inactive),0.162% (active) and 113% (inactive),94.5% (inactive) and 94.2% (inactive),-18% (active) and 86.9% (inactive),15% (inactive) and 94.4% (inactive),–,15.7% (inactive) and 120% (inactive),10.6% (inactive) and 114% (inactive),56.2% (inactive) and 97.6% (inactive),39.6% (inactive) and 86.1% (inactive)
O=C(CCCc1ccc(N(CCCl)CCCl)cc1)OCc1ccccc1,103% (inactive),93.8% (inactive),92% (inactive),109% (inactive),101% (inactive),111% (inactive),107% (inactive),98.5% (inactive),96.3% (inactive),–,95.5% (inactive),101% (inactive),94.1% (inactive),73.7% (inactive)
